Rows were chosen to be rich in hits. Some 16% of all compounds tested hit in one or more screens of this group.
DT40 TDP1 CPT = qHTS for Inhibitors of human tyrosyl-DNA phosphodiesterase 1 (TDP1): qHTS in cells in presence of CPT. Potency, µM (titrated, usually from 46.2 µM), most hits filed as inhibitors. chicken DT40 Tdp1-/-;hTDP1 cells + 20 nM CPT, ATP luminescence, 48 h. actives 12% (n = 420,000); also: nearly all actives have a fitted effect of over 55% in size
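Cell growth measured by CellTiter-Glo luminescence after a minimum 48 h, 37 C compound exposure with 20 nM CPT in Tdp1-knockout DT40 cells stably expressing hTDP1, seeded 400/well; qHTS titration format.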
miR-21 act = qHTS Assay for Modulators of miRNAs and/orActivators of miR-21 | Potency, µM (doses to about 38.3 µM), actives largely listed as activators | AID 2288, 2010 | 340,000 tested, under 10 active | HeLa miR-21 FLuc reporter, luciferase, 48 h;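 also: miR-21 action dims this reporter so a rising signal means less miR-21 action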
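HeLa miR-21-FLuc reporter line, endogenous miR-21; 2000 cells/well in DMEM/10% FBS; compound titration up to ~40uM final, 48 h, 37 degree Celsius; luciferase detection reagent, 15 min lysis, CCD luminescence.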
uPA generation = qHTS for Inhibitors of Cell Surface uPA Generation | actives 0.31% (n = 330,000) | Potency, µM (highest dose often 38.3 µM), actives largely listed as inhibitors | cell surface uPA generation assay, qHTS; active = well fitted inhibition curve with a large enough effect; inconclusive = small, poorly fitted or top-dose-only effect; inactive = no such curve, though single readings can be large or run the other way; tested in mouse RAW 264.7 cells; also: nearly all actives have a fitted effect of over 55% in size
TDP1 cell noCPT = qHTS for Inhibitors of human tyrosyl-DNA phosphodiesterase 1 (TDP1): qHTS in cells in absence of CPT | Potency, µM (doses to about 46.2 µM), actives largely listed as inhibitors | AID 686978, 2013 | DT40 Tdp1-/- hTDP1 cells, no CPT, ATP luminescence, 48 h | actives 15% (n = 420,000); also: nearly all actives have a fitted effect of over 55% in size
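No-CPT arm: Tdp1-/-;hTDP1 DT40 cells (400/well) plus compounds, incubated ≥48 hr at 37 °C. Readout CellTiter-Glo luminescence.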
TDP1 block = qHTS Assay for Inhibitors of Tyrosyl-DNA Phosphodiesterase (TDP1); recombinant TDP1, AlphaScreen DNA substrate cleavage; Potency, µM (highest dose often 130 µM), actives largely listed as inhibitors; actives 0.28% (n = 350,000); Tyrosyl-DNA phosphodiesterase 1 (Homo sapiens), Q9NUW8; also: nearly all actives have a fitted effect of over 40% in size
Target sequence (Q9NUW8 whole entry, looked up): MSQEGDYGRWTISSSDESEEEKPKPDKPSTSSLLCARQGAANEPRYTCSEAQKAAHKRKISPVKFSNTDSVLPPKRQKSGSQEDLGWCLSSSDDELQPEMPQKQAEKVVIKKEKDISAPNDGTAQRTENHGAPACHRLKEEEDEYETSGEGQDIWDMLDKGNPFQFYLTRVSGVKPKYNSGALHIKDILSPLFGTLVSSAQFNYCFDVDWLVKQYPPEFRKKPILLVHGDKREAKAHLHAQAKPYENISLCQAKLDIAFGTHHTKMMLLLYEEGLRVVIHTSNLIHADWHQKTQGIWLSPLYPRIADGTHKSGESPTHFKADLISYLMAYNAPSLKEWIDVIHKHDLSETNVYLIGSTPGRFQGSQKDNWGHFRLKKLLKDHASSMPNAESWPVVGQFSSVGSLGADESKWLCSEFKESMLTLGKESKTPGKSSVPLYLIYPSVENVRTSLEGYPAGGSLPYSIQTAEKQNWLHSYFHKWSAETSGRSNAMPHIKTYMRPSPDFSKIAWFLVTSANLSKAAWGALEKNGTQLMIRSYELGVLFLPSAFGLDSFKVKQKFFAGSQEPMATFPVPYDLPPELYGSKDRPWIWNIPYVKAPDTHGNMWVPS
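Signal: AlphaScreen proximity between streptavidin donor and anti-FITC acceptor beads on intact substrate. Reaction: Tdp1 1 nM, substrate 15 nM final, 5 min RT after 15 min compound preincubation.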
Each line names hits and unclear results; the compound was inactive in the other large screens. Unless noted, calls follow the shape of the dose curve; as a rule, active = well fitted curve in the direction sought with a large enough effect; inconclusive = small, poorly fitted or top-dose-only effect, or another doubt; inactive = no such curve, though single readings can be large; an effect the other way counts as inactive or inconclusive.

Cc1ccc(-c2csc(NC(=O)CSc3nc(C)cc(=O)[nH]3)n2)cc1	DT40 TDP1 CPT 18µM, TDP1 cell noCPT 18µM (no result: uPA generation)
COc1ccc(C(=O)N2CC(=O)Nc3ccccc32)cc1S(=O)(=O)N1CCCC1	TDP1 cell noCPT inconclusive
Cc1cccc(C(=O)NC(CC(=O)O)c2ccc(OC3CCCC3)cc2)c1[N+](=O)[O-] (configuration not stated)	none
O=C(CC1CC2CCC1C2)NCc1cccs1 (configuration not stated)	none
Cc1noc(/C=C/c2ccccc2F)c1S(=O)(=O)N1CCC(C(=O)Nc2ccc(C#N)cc2)CC1	DT40 TDP1 CPT 12µM, TDP1 cell noCPT 8.2µM (no result: uPA generation)
COc1ccc(C(C)NC(=O)c2ccccc2)cc1 (configuration not stated)	none
Cc1c(N=N/C(C(=O)Nc2ccccc2)=C(/O)c2ccccc2)c(=O)n(-c2ccccc2)n1C	DT40 TDP1 CPT inconclusive, TDP1 cell noCPT 21µM
O=C(Nc1ccc(Cl)cc1)C1=Cc2cc(Cl)ccc2OC1	DT40 TDP1 CPT 18µM, TDP1 cell noCPT 26µM
CC(C)N(C(=O)[C@H]1CC(CC(=O)NCCCn2ccnc2)C(=O)N2CCc3c([nH]c4ccccc34)[C@]12C)C(C)C (some centres not stated)	none (no result: miR-21 act)
O=C(O)CSCC(=O)Nc1ccc(Br)c(C(F)(F)F)c1	none
CCN1CCCC1CNC(=O)c1cnn(-c2nccc(-c3ccc(C)o3)n2)c1C1CC1 (configuration not stated)	none (no result: miR-21 act, uPA generation, TDP1 block)
O=C(O)c1ccccc1NC(c1ccccc1)c1ccc(Cl)cc1 (configuration not stated)	TDP1 cell noCPT inconclusive (no result: TDP1 block)
CCN(CC(=O)Nc1c(F)cccc1F)C(=O)CCNS(=O)(=O)c1ccc(C)c(C)c1	none (no result: miR-21 act)
Cc1nc2cc(C(=O)O)ccc2n1-c1ccc(C(C)C)cc1	none (no result: uPA generation)
COc1cc(C(=O)NCC(c2cccnc2)N2CCN(c3ccc(F)cc3)CC2)cc(OC)c1OC (configuration not stated)	DT40 TDP1 CPT inconclusive, TDP1 cell noCPT 20.6µM
CCOc1cc(C(=O)N2CCC(CC3CC(c4ccc(Cl)cc4)=NO3)(C(=O)NCC3CCCCC3)CC2)cc(OCC)c1OCC (configuration not stated)	DT40 TDP1 CPT 23µM, TDP1 cell noCPT 18µM (no result: TDP1 block)
CCOC(=O)Cc1ccc(Nc2nc(NCCOC)nc3ccsc23)cc1	DT40 TDP1 CPT 13µM, TDP1 cell noCPT 14.6µM (no result: miR-21 act, uPA generation, TDP1 block)
Cc1ccc(CNC(=O)c2ccc3c(c2)N(Cc2ccccc2Cl)C(=O)CS3)cc1	DT40 TDP1 CPT inconclusive, TDP1 cell noCPT inconclusive (no result: uPA generation)
N#C/C(=C(/O)c1ccc2c(c1)OCO2)c1nc2cc(C(F)(F)F)ccc2s1	DT40 TDP1 CPT 10µM, TDP1 cell noCPT 15µM (no result: TDP1 block)
O=C(CN(Cc1ccco1)C(=O)c1nsc(Cl)c1Cl)NC1CCCCC1	none
CC1CCN(C(=O)Cn2cc(SCC(=O)NCc3ccc(F)cc3)c3ccccc32)CC1	DT40 TDP1 CPT inconclusive, TDP1 cell noCPT 20.6µM (no result: uPA generation)
COc1cc(C2C(C#N)=C(N)N(c3ccc(F)cc3)C3=C2S(=O)(=O)CC3)ccc1O (configuration not stated)	DT40 TDP1 CPT 13µM, TDP1 cell noCPT inconclusive
O=C(Cc1ccccc1)NCC(=O)N1CCC1	none
O=C1C=CC(=O)c2c(O)c(N3CCN(CCOCCO)CC3)c(Br)c(O)c21	DT40 TDP1 CPT 0.651µM, TDP1 cell noCPT 0.92µM (no result: miR-21 act, TDP1 block)
Cc1ccc(CSc2cn(CC(=O)N3CCCCC3)c3ccccc23)cc1	DT40 TDP1 CPT inconclusive, TDP1 cell noCPT 23.1µM (no result: uPA generation)
NC(=O)CC(NC(=O)c1ccc(Br)cc1)c1ccc(NCc2ccc(F)c(F)c2)c([N+](=O)[O-])c1 (configuration not stated)	none
CCC(C)(C)n1nnnc1C(c1ccc(O)c(OC)c1)N1CCc2ccccc2C1 (configuration not stated)	DT40 TDP1 CPT 7.31µM, TDP1 cell noCPT 13µM (no result: uPA generation)
CCN(CC)S(=O)(=O)c1ccc2c(c1)C(=NO)c1cc(S(=O)(=O)N(CC)CC)ccc1-2	DT40 TDP1 CPT 2.3µM, TDP1 cell noCPT 2.3µM
CCc1nnc(N/N=C/c2ccccc2Cl)n1N	none
COc1cc(/C=C/C(=O)c2ccc(NS(=O)(=O)c3ccc(C)cc3)cc2)cc(OC)c1O	DT40 TDP1 CPT inconclusive, miR-21 act inconclusive, TDP1 cell noCPT inconclusive
